The antibiotic and cytotoxicity screens of Wong et al. (2023)
Screen size: about 39,000 compounds; about 3,300 (8.5%) were called active. The sample holds actives, similar compounds and a random draw of the others, so the mix is not that of the screen.

These compounds were tested on HepG2 (assay: cytotoxicity call (relative viability < 0.9)). Settings: 10 µM.
With `CN1CCCN=C1C=Cc1cccc(O)c1.O=C(O)c1cc2ccccc2c(Cc2c(O)c(C(=O)O)cc3ccccc23)c1O` the cytotoxicity call was “inactive”.
For `C[C@@H]1CN([C@H](C)CO)C(=O)c2cccc(NS(=O)(=O)c3cccs3)c2O[C@@H]1CN(C)S(=O)(=O)c1ccccc1`, the cytotoxicity call was “inactive”.
With `COc1ccc(S(=O)(=O)N(C)C[C@H]2Oc3c(NC(=O)C4CCOCC4)cccc3C(=O)N([C@@H](C)CO)C[C@@H]2C)cc1` the cytotoxicity call was “inactive”.
For `C[C@@H]1CN([C@@H](C)CO)C(=O)Cc2cc(NS(=O)(=O)c3ccc(F)cc3)ccc2O[C@@H]1CN(C)S(=O)(=O)c1ccc(F)cc1`, the cytotoxicity call was “inactive”.
In the case of `C[C@H]1CN([C@@H](C)CO)C(=O)Cc2cc(NC(=O)Nc3cccc4ccccc34)ccc2O[C@H]1CN(C)C(=O)Nc1ccc2c(c1)OCO2`, the cytotoxicity call is reported as “inactive”.
For `CCCOc1ccc(S(=O)(=O)NCC[C@@H]2CCCN2C)cc1-c1nc2c(CCC)nn(C)c2c(=O)[nH]1`, the cytotoxicity call was “inactive”.
`CCS(=O)(=O)Nc1ccc2c(c1)C(=O)N(C)[C@H]1CC[C@@H](CC(=O)NCc3ccccc3F)O[C@@H]1CO2` was tested, and the cytotoxicity call was “inactive”.
`C[C@@H]1CCCCO[C@H](CN(C)CC2CCCCC2)[C@H](C)CN([C@H](C)CO)C(=O)c2cc(NC(=O)c3ccccc3)ccc2O1` was tested, and the cytotoxicity call was “active”.
With `COc1ccc(S(=O)(=O)N(C)C[C@@H]2OCCCC[C@H](C)Oc3ccc(NC(=O)C4CCCCC4)cc3C(=O)N([C@H](C)CO)C[C@@H]2C)cc1` the cytotoxicity call was “inactive”.
With `O=c1[nH]c2ccc(F)cc2nc1O` the cytotoxicity call was “inactive”.
`COc1ccc(-c2cnc3c(c2)C(=O)N([C@@H](C)CO)C[C@@H](C)[C@H](CN(C)S(=O)(=O)c2ccc(OC)cc2)O3)cc1` was tested, and the cytotoxicity call was “inactive”.
`C[C@@H]1CCCCO[C@@H](CN(C)CC2CC2)[C@H](C)CN([C@H](C)CO)C(=O)c2cc(NC(=O)Nc3ccc(C(F)(F)F)cc3)ccc2O1` was tested, and the cytotoxicity call was “inactive”.
In the case of `NC(=O)CC[C@@H](N)C(=O)O`, the cytotoxicity call is reported as “inactive”.
For `C[C@@H]1CN([C@H](C)CO)C(=O)c2cccc(NC(=O)c3ccc(-c4nccs4)cc3)c2O[C@@H]1CN(C)C(=O)Nc1cccc2ccccc12`, the cytotoxicity call was “inactive”.
In the case of `COCC#Cc1ccc([C@@H]2[C@H](CO)N3C(=O)CN(C(=O)c4ccncc4)C[C@@H]23)cc1`, the cytotoxicity call is reported as “inactive”.
In the case of `C[C@H]1CN([C@@H](C)CO)C(=O)c2cc(/C=C/c3ccccc3)cnc2O[C@@H]1CN(C)C(=O)c1cnccn1`, the cytotoxicity call is reported as “inactive”.
In the case of `O=C(CN1CCOCC1)NCC[C@@H]1CC[C@@H](NC(=O)c2ccc3c(c2)OCO3)[C@H](CO)O1`, the cytotoxicity call is reported as “inactive”.
With `Cc1ccc(C(=O)N(CCCN)[C@@H](c2oc3cc(Cl)ccc3c(=O)c2Cc2ccccc2)C(C)C)cc1` the cytotoxicity call was “active”.
In the case of `CCCN(C)C[C@@H]1OCCCC[C@H](C)Oc2ccc(NC(=O)NC3CCCCC3)cc2C(=O)N([C@@H](C)CO)C[C@@H]1C`, the cytotoxicity call is reported as “inactive”.
In the case of `C[C@@H]1CN([C@@H](C)CO)C(=O)c2cc(NS(=O)(=O)c3ccccc3)ccc2O[C@@H](C)CCCCO[C@@H]1CN(C)S(=O)(=O)c1cn(C)cn1`, the cytotoxicity call is reported as “inactive”.
For `COc1ccc2c3c(n(c2c1)C)[C@@H](CO)N(CC1CCOCC1)C[C@]13CN(C1)C(=O)Cc1cccnc1`, the cytotoxicity call was “inactive”.
With `Cc1cc(C(=O)Nc2cccc3c2O[C@@H](CN(C)S(=O)(=O)c2cccs2)[C@@H](C)CN([C@H](C)CO)C3=O)n(C)n1` the cytotoxicity call was “inactive”.
In the case of `Cn1c(=O)c(F)c(Nc2ccc(I)cc2F)c2c(=O)n(C[C@@H](O)CO)cnc21`, the cytotoxicity call is reported as “active”.
With `c1nc2c(c(N3CCOCC3)n1)CCNCC2` the cytotoxicity call was “inactive”.
`C[C@@H]1CN([C@@H](C)CO)C(=O)c2cc(NS(=O)(=O)c3cccs3)ccc2O[C@@H](C)CCCCO[C@H]1CN(C)C(=O)Nc1cccc2ccccc12` was tested, and the cytotoxicity call was “inactive”.
In the case of `Cc1noc(C)c1S(=O)(=O)Nc1ccc2c(c1)CC(=O)N([C@H](C)CO)C[C@@H](C)[C@H](CN(C)S(=O)(=O)c1ccc(Cl)cc1)O2`, the cytotoxicity call is reported as “inactive”.
In the case of `CC(C)Cn1c(N)cc(=O)n(C)c1=O`, the cytotoxicity call is reported as “inactive”.
For `COc1c(C)c2c(c(O)c1CC=C(C)CCC(=O)OCCN1CCOCC1)C(=O)OC2`, the cytotoxicity call was “inactive”.
In the case of `CC(C)NC(=O)N(C)C[C@@H]1Oc2c(NS(=O)(=O)c3ccccc3)cccc2C(=O)N([C@@H](C)CO)C[C@@H]1C`, the cytotoxicity call is reported as “inactive”.
In the case of `COc1ccc(CNC(=O)C[C@H]2C[C@@H]3c4cc(NC(=O)NC5CCCC5)ccc4O[C@@H]3[C@@H](CO)O2)cc1`, the cytotoxicity call is reported as “inactive”.
For `COc1ccccc1NC(=O)N(C)C[C@@H]1OCc2ccccc2-c2c(n(C)c3ccccc23)C(=O)N([C@H](C)CO)C[C@H]1C`, the cytotoxicity call was “inactive”.
With `C[C@H](CO)N1C[C@H](C)[C@@H](CN(C)Cc2ccc(C(F)(F)F)cc2)Oc2ccc(NC(=O)Nc3ccc(F)cc3)cc2CC1=O` the cytotoxicity call was “active”.
For `OCC1c2ccccc2-c2ccccc21`, the cytotoxicity call was “inactive”.
`C[C@H]1CN([C@@H](C)CO)C(=O)c2cccc(NS(C)(=O)=O)c2O[C@H]1CN(C)C(=O)NC1CCCCC1` was tested, and the cytotoxicity call was “inactive”.
With `CCOCc1c[nH]c(=O)[nH]c1=O` the cytotoxicity call was “inactive”.
With `C[C@@H]1CCCCO[C@@H](CN(C)Cc2ccc(C(F)(F)F)cc2)[C@@H](C)CN([C@@H](C)CO)C(=O)c2cc(NC(=O)Cc3ccccc3)ccc2O1` the cytotoxicity call was “active”.
With `O=C(O)C[C@@H]1CC[C@@H]2[C@H](COC[C@H](O)CN2S(=O)(=O)c2ccc(F)cc2)O1` the cytotoxicity call was “inactive”.
With `Cc1noc(C)c1S(=O)(=O)N(C)C[C@@H]1Oc2ccc(NC(=O)Cc3ccccc3)cc2CC(=O)N([C@@H](C)CO)C[C@@H]1C` the cytotoxicity call was “inactive”.
For `Cc1cc(C(=O)Nc2cccc3c2O[C@@H](CN(C)Cc2ccc(C(=O)O)cc2)[C@@H](C)CN([C@H](C)CO)C3=O)n(C)n1`, the cytotoxicity call was “inactive”.
For `CC(C)=CCCC(C)=CCC1=C(C)C(=O)c2ccccc2C1=O`, the cytotoxicity call was “inactive”.
For `CC1(C)C=Cc2c(c3c(c4c(=O)c(-c5ccc(O)c(O)c5)coc24)OC(C)(C)CC3)O1`, the cytotoxicity call was “active”.
In the case of `Cc1noc(C)c1NC(=O)N(C)C[C@@H]1Oc2ccc(NC(=O)c3ccncc3)cc2CC(=O)N([C@H](C)CO)C[C@@H]1C`, the cytotoxicity call is reported as “inactive”.
For `C[C@H](CO)N1C[C@H](C)[C@H](CN(C)CC2CC2)Oc2cc(C#Cc3cccc(F)c3)ccc2S1(=O)=O`, the cytotoxicity call was “inactive”.
`C[C@@H]1CN([C@H](C)CO)C(=O)c2cccc(NS(=O)(=O)c3ccc(F)cc3)c2O[C@@H]1CN(C)S(=O)(=O)c1cccs1` was tested, and the cytotoxicity call was “inactive”.
